KCNQ2 inh: rat KCNQ2 potassium channel inhibitors, primary screen, cell-based, CHO-K1, FluxOR thallium flux, B-score; Potassium voltage-gated channel subfamily KQT member 2 (Rattus norvegicus), O88943; 20 min; hits give low values; B-score at 10 µM; actives 1.1% (n = 310,000); AID 2156, 2009;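 active means fluorescence ratio B-score at most minus 3 library SDs, with starting brightness B-score within 2 library SDs, cut at about -5.5 in these data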
KCNQ2 enhance: potentiators of rat KCNQ2 potassium channel. B-score at 10 µM. CHO-K1 KCNQ2, FluxOR thallium flux fluorescence; hits give high values. actives 0.54% (n = 310,000);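 active means fluorescence ratio B-score at least 3 SD of library B-scores, with initial fluorescence B-score within 3 of them, cut at about 5.3 in these data; same plate scores as AID 2156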;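 further: B-score of peak minus minimum over baseline fluorescence ratio after K+ and Tl+ stimulus; positive B-score means potentiation of KCNQ2 with more thallium influx and brighter signal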
Kir21 confirm: mouse Kir2.1 channel blockers, retest, confirmation, cell-based, FluxOR thallium flux, duplicate; shares compounds with KCNQ2 enhance; Kir2.1-expressing cells, FluxOR thallium flux fluorescence; hits give low values; Tl flux remaining, % of negative control (hits give low values), % at 10 µM; actives 41% (n = 2,300); AID 2032, 2009;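 active means Primary-screen hit whose thallium flux fell at least 3 control SD below untreated wells in both duplicates, with normal baseline fluorescence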;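 further: 0% = blank wells without stimulus and 100% = stimulated no-compound controls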
HEK293 Tl flux: parental HEK293 activity in Kir2.1 inhibitor counter-screen. shares compounds with KCNQ2 enhance. parental HEK293 cells, FluxOR thallium flux fluorescence; 0% = unstimulated blank wells. FluxOR signal as % of negative control (100 = no effect), % at 10 µM. actives 19% (n = 2,300). AID 2105;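 active means dye signal at least 3 control SD above or below untreated wells in both duplicates, raw fluorescence within 3, either direction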;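 further: percent is based on the flux ratio of peak minus minimum fluorescence over baseline F0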
CHO-K1 ctr: nonspecific thallium flux increase in parental CHO-K1, confirmation, counter-screen for KCNQ2 potentiator project, cell-based, FluxOR thallium flux, duplicate; shares compounds with KCNQ2 enhance; parental CHO-K1 cells, FluxOR thallium flux fluorescence; zero = vehicle mean+3SD, 100% = vehicle-minus-blank window; activity increase over 3SD of controls, % at 10 µM; actives 43% (n = 1,200);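 active means signal rise of at least 3 SD above the untreated control mean, in both duplicate wells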;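 further: counter screen of KCNQ2 potentiator hits so any rise reflects channel-independent effects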
KCNQ1 sel pot: human KCNQ1 channel potentiation off-target, confirmation, selectivity assay for KCNQ2 potentiator project, cell-based, CHO, FluxOR thallium flux. shares compounds with KCNQ2 enhance. CHO KCNQ1 stable, FluxOR thallium flux fluorescence; beyond 3SD, as % of vehicle-control signal. activation over 3SD threshold, % at 10 µM. actives 28% (n = 1,200). AID 2283, 2010;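 active means fluorescence ratio rise of at least 3 SD of vehicle wells above their mean, in both replicate wells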;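 further: 0% = vehicle mean plus 3 SD and 100% = vehicle minus unstimulated blank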
KCNQ2 pot conf: rat KCNQ2 channel potentiators, confirmation, cell-based, CHO, FluxOR thallium flux, duplicate. shares compounds with KCNQ2 enhance. CHO-KCNQ2 cells, FluxOR thallium flux fluorescence. potentiation, less the hit threshold, % at 10 µM. actives 68% (n = 1,200). AID 2287, 2010;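 active means fluorescence ratio rising 3 SD or more over the vehicle control mean in both replicates, plus primary screen hit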;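 further: peak minus minimum thallium fluorescence divided by baseline after K/Tl stimulus; 0% = vehicle mean plus 3 SD and 100% = vehicle minus unstimulated blank difference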
Kir21 spec: mouse Kir2.1 channel activation off-target, confirmation, selectivity assay for KCNQ2 potentiator project, cell-based, HEK293, FluxOR thallium flux | shares compounds with KCNQ2 enhance | HEK293 Kir2.1, FluxOR thallium flux fluorescence | activity over 3SD threshold, % at 10 µM | actives 2% (n = 1,200) | AID 2345, 2010;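 active means fluorescence ratio rise of at least 3 SD above the vehicle-control mean, seen in both replicates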;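 further: 0% = vehicle mean plus 3 SD and 100% = vehicle minus no-stimulus blank window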
KCNQ2 W236L MoA: potentiators of retigabine-insensitive KCNQ2 W236L, mechanism study for KCNQ2 potentiator project, cell-based, rat KCNQ2 W236L, CHO, automated patch clamp; shares compounds with KCNQ2 enhance; automated patch clamp current; current increase over 3SD of negative controls (%), hits give high values, % at 25 µM; actives 10% (n = 940); AID 2558, 2010;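 active means current increase at least 3 SD of the untreated controls above them in both duplicate recordings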
Target sequence (O88943 whole entry W236L, looked up): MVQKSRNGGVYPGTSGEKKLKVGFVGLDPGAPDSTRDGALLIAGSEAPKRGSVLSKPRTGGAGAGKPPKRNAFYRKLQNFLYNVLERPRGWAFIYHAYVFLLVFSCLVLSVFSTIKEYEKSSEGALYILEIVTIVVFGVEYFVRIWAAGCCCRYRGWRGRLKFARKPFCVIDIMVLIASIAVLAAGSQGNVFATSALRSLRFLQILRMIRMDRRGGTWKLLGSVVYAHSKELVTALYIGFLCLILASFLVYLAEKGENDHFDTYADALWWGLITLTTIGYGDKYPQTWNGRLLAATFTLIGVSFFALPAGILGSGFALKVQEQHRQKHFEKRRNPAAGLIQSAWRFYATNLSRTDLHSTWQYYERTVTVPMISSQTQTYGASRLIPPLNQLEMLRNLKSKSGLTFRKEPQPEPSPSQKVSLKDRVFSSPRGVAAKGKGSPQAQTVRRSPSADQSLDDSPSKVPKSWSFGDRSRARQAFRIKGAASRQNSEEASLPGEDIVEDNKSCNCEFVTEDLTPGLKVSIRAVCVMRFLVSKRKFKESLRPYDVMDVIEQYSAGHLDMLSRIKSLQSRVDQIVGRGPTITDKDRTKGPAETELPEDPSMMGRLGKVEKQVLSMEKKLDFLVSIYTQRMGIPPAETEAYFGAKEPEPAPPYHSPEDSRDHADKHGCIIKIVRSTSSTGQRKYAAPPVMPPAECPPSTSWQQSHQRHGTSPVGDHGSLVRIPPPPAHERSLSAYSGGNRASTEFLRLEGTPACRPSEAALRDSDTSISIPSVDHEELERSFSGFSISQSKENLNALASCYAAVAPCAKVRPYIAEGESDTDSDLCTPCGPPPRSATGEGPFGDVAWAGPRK
An asterisk follows results filed as active; i = inactive; · = no result shown. Compounds with a hit are over-represented: about 1.6% of the library has one in this group of screens.

SMILES	KCNQ2 inh	KCNQ2 enhance	Kir21 confirm	HEK293 Tl flux	CHO-K1 ctr	KCNQ1 sel pot	KCNQ2 pot conf	Kir21 spec	others
O=C(NC(=S)N1CCCCCC1)c1ccc(Cl)cc1Cl	i	9.08*	i	238.0%*	27.0*	6.1*	12.2*	-20.7	KCNQ2 W236L MoA=i
CC(C)c1nc(CNC(=O)CCc2nnc(-c3ccsc3)o2)cs1	i	1.4	·	·	·	·	·	·
Cc1ccc(N(CC(=O)NC2CCCCC2)S(=O)(=O)c2c(C)noc2C)cc1	i	0.01	·	·	·	·	·	·
CC(C)(C)c1cc(CCC(=O)NCC2CCCO2)cc(C(C)(C)C)c1O (stereo unspecified)	i	0.27	·	·	·	·	·	·
CC1=C(C)/C(=N\OS(=O)(=O)c2ccccc2)C=CC1=O	i	6.91*	69.0%*	i	16.8*	-17.1	27.8*	-64.2	KCNQ2 W236L MoA=56.6%*
O=C(Nc1cc(S(=O)(=O)N2CCOCC2)ccc1Cl)C1CCC1	i	·	·	·	·	·	·	·
CCC(=O)N1CCc2cc(S(=O)(=O)CCC(=O)N3CCN(c4ccc(F)cc4)CC3)ccc21	i	·	·	·	·	·	·	·
COC(=O)c1ccc(C(=O)NC(=S)Nc2nc3c(s2)CCCC3)cc1	i	7.29*	i	i	83.4*	-7.4	-7.9	-42.2	KCNQ2 W236L MoA=i
OC(CNCCc1ccc(Cl)cc1)COc1cc(Cl)ccc1Cl (stereo unspecified)	i	·	24.0%*	121.5%*	·	·	·	·
CSc1ccc(CN2CCC(CO)(CCOc3ccccc3)CC2)cc1	i	0.62	42.5%*	i	·	·	·	·
S=c1[nH]cnc2sc(-c3ccccc3)cc12	i	24*	i	i	-0.6	-7.0	70.5*	-15.2	KCNQ2 W236L MoA=i
N#CC(c1ccc(Cl)cc1)c1ccc2c(C(F)(F)F)cc(C(F)(F)F)nc2n1 (stereo unspecified)	i	18.3*	i	i	-21.8	46.6*	20.7*	-36.1	KCNQ2 W236L MoA=i
COc1ccc(NC(=O)CSc2nc(SC)ns2)cc1	i	·	·	·	·	·	·	·
COc1cc2c(cc1OC)C(COc1cccc(C(F)(F)F)c1)NCC2 (stereo unspecified)	i	·	·	·	·	·	·	·
COc1ccc(NC(=O)CN(C)C(=O)c2ccc(OCc3ccccc3)c(OC)c2)cc1	i	·	·	·	·	·	·	·
COc1ccc(C(CNC(=O)C(Cc2ccccc2)NC(N)=O)N(C)C)cc1 (stereo unspecified)	i	·	·	·	·	·	·	·
O=C(CNC(=O)c1cccc(Br)c1)N/N=C/c1cc(Br)cc(Br)c1O	i	·	·	·	·	·	·	·
CC(C)c1ccc(N(CC(=O)NC2CCCC2)C(=O)CCC(=O)Nc2nccs2)cc1	i	·	·	·	·	·	·	·
O=C(OCc1ccc(C(=O)c2ccccc2)cc1)c1cccc(-c2nnc(-c3ccccc3)o2)c1	i	·	·	·	·	·	·	·
COC(=O)c1cc(C(=O)OCC(=O)NC(=O)c2ccccc2)cc([N+](=O)[O-])c1	i	0.97	·	·	·	·	·	·
Cc1ccc(S(=O)(=O)N2CCCC2CNC(=O)C(=O)Nc2ccc(F)cc2F)cc1 (stereo unspecified)	i	1.26	·	·	·	·	·	·
COC(=O)CSc1[nH]c2ccc(Br)cc2c1[N+](=O)[O-]	i	6.46*	i	i	-22.3	-12.9	-24.1	-22.9
O=C(CN=C1NC(=O)C(c2ccccc2)(c2ccccc2)N1)NCc1ccc(F)cc1	i	·	·	·	·	·	·	·
CC(C)(C)c1ccc(-c2nc(-c3ccncc3)no2)cc1	i	7*	i	i	54.1*	-12.9	45.5*	-35.8	KCNQ2 W236L MoA=i
Cc1ccc(NC(=O)CSc2nc(NS(=O)(=O)c3ccccc3)cc(=O)[nH]2)cc1	i	0.93	·	·	·	·	·	·
SMILES	KCNQ2 inh	KCNQ2 enhance	Kir21 confirm	HEK293 Tl flux	CHO-K1 ctr	KCNQ1 sel pot	KCNQ2 pot conf	Kir21 spec	others
Cc1ccc(C(=O)NCCNC(=O)Cc2ccccc2)cn1	i	1.16	·	·	·	·	·	·
CCCCN(CCCC)c1ccc(C(=O)c2ccccc2C(=O)O)c(O)c1	i	8.92*	i	i	-7.3	-22.3	-1.8	-38.5	KCNQ2 W236L MoA=i
CON/C=N/C(=S)Nc1ncc(C(F)(F)F)cc1Cl	i	12.2*	i	217.5%*	-22.4	31.9*	17.9*	-20.7	KCNQ2 W236L MoA=i
Cn1c(CNC(=O)CNC(=O)c2ccccc2)cc(=O)n(C)c1=O	i	·	·	·	·	·	·	·
Cc1occc1C(=O)Nc1ccccc1C(=O)O	i	·	·	·	·	·	·	·
CN(CC(=O)Nc1c(Cl)cccc1Cl)C(=O)Cc1ccc(S(=O)(=O)N2CCOCC2)s1	i	2.4	·	·	·	·	·	·
COc1ccc(CCNC(=O)[C@H](CC(C)C)NC(=O)N2CCn3c2nc2ccccc23)cc1OC	i	·	·	·	·	·	·	·
COc1cccc(-c2nnc(NC(C)=O)o2)c1	i	0.28	·	·	·	·	·	·
CC(C)(C)OC(=O)NCCc1nnc(SCc2ccccc2)o1	i	·	45.0%*	77.0%*	·	·	·	·
O=S(=O)(NCc1cccs1)c1ccccc1Cl	i	0.2	·	·	·	·	·	·
Cc1ccc(S(=O)(=O)N(C)c2nc3ccccc3[nH]c2=S)cc1	i	5.57*	i	154.0%*	-26.0	-6.3	-3.3	-34.7
NC(=O)COC(=O)[C@H](Cc1c[nH]c2ccccc12)NC(=O)c1ccc(F)cc1	i	1.47	·	·	·	·	·	·
CCc1ccc(CN(C)C(=O)CCc2nnc(CCc3cccc(OC)c3)o2)nc1	i	·	·	·	·	·	·	·
O=C(NCC(=O)N(c1cccc(F)c1)C(C(=O)NC1CCCC1)c1cccnc1)c1ccco1 (stereo unspecified)	i	·	·	·	·	·	·	·
COc1cc(-c2nnc(COC(=O)c3nn(CC(C)C)c(=O)c4ccccc34)o2)cc(OC)c1OC	i	1.18	·	·	·	·	·	·
Cc1cc(OCc2cc(C(=O)N(C)Cc3ccccn3)no2)cc(C)c1Cl	i	·	·	·	·	·	·	·
O=C(Nc1sc2c(c1C(=O)O)CCCC2)c1ccc(Cl)cc1	i	7.88*	i	i	-10.1	-21.2	-5.1	-29.9
C/C(=N\NC(=S)NCCc1ccccc1)c1ccc(Cl)cc1Cl	i	6.24*	i	i	11.5*	-25.0	-10.4	-23.8
COc1ccccc1NC(=O)CC12CC3CC(CC(Br)(C3)C1)C2	i	6.67*	i	i	-3.1	41.0*	23.0*	-17.1	KCNQ2 W236L MoA=i

Source: PubChem (Johns Hopkins Ion Channel Center)
